Screens as filed in PubChem BioAssay.
Shown are actives, neighbours in structure and some others; about 0.9% of the full set was active somewhere.
TDP1 inh = blocks human tyrosyl-DNA phosphodiesterase 1. recombinant TDP1, AlphaScreen DNA substrate cleavage. Q9NUW8. 0.28% of 350,000 active. Potency, µM (titrated, usually from 130 µM), for inactives: top-dose activity change, negative = inhibition, actives largely listed as inhibitors; further: nearly all actives have a fitted effect of over 40% in size
Target sequence (Q9NUW8 whole entry, looked up): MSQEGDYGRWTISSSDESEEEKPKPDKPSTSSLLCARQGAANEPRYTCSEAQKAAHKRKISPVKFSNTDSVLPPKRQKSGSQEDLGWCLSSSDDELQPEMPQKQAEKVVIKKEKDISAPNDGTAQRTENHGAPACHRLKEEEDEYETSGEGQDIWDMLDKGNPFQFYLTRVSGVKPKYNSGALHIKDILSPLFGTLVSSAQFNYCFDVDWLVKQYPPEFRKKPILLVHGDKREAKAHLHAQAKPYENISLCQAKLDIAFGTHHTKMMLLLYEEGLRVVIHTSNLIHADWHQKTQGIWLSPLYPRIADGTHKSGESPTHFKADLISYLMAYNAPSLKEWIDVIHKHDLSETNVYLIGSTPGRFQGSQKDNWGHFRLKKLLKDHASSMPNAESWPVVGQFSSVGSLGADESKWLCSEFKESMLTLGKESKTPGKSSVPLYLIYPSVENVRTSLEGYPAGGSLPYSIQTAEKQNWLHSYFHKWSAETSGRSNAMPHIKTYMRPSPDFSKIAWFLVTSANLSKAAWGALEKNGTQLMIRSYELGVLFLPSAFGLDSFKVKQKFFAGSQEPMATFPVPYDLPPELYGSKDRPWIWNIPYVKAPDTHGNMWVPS
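Signal: AlphaScreen proximity between streptavidin donor and anti-FITC acceptor beads on intact substrate. Reaction: Tdp1 1 nM, substrate 15 nM final, 5 min RT after 15 min compound preincubation.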
GCN5L2 inh = GCN5L2 (KAT2A) acetyltransferase inhibition | Q92830 | GCN5L2 HAT assay, ThioGlo1 CoA-SH fluorescence | Potency, µM (doses to about 58.9 µM), for the others: at the highest dose activity change, negative = inhibition, usual class: inhibitors | 0.21% of 390,000 active | AID 504327
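Free CoA generated was detected with ThioGlo1 (50uM) fluorescence at Ex340nm/Em540nm, read immediately and after 20 min at room temperature. Enzyme, 20 nM in HEPES pH 7.5 buffer, saw compounds 15 min before adding 75uM H3(1-25) peptide and 70uM acetyl-CoA.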
APEX1 inh = inhibitors of human APE1 endonuclease. P27695. Potency, µM (series often up to 65.8 µM), without a hit: at the highest dose activity change, negative = inhibition, usual class: inhibitors. recombinant APE1, TAMRA/BHQ-2 abasic DNA cleavage fluorescence. 0.35% of 350,000 active;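 further: plate controls were vehicle for no effect and reference inhibitor for full effect; nearly all actives have a fitted effect of over 55% in size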
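APE1 at 0.75 nM final was preincubated with compound 15 min at room temperature, then 50 nM double-stranded THF abasic-site substrate (5'-TAMRA/3'-BHQ-2) was added. Fluorescence (ex 525/em 598 nm) was read kinetically; third-minus-first read gave activity.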
BLM helicase inh = blocks DNA unwinding by human BLM helicase; P54132; AID 2528; recombinant BLM DNA unwinding, fluorescence dequenching; 0.2% of 350,000 active; Potency, µM (top dose mostly 56.1 µM), for the others: at the top dose activity change, negative = inhibition, usual class: inhibitors;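 further: plate controls were vehicle for no effect and no enzyme for full effect; nearly all actives have a fitted effect of over 35% in size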
Lamin A splicing = modulators of lamin A splicing. AID 1487. 0.01% of 200,000 active. HeLa LMNA splicing GFP/RFP minigene ratio, 48 h. Potency, µM (doses to about 46.1 µM), for the others: at the highest dose ratio change, negative = inhibition, hits mostly inhibitors; active means well fitted inhibition curve with a large enough effect in the signal ratio, with a control signal flat, not every such curve was filed as active; inconclusive means small, poorly fitted or top-dose-only effect, or effect the other way, or a change in a side signal; the % refers to the signal ratio
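Read-out is the ratio of GFP to DsRed2 object intensity, acquired by 488 nm laser-scanning cytometry on HeLa lamin A-EGFP minigene reporter cells. Compound incubation 48 hrs at 37 °C in Opti-MEM with 2% FBS; DMSO 0.5% final.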
RECQ1 helicase = RECQ1 (human) helicase inhibition | P46063 | RECQ1 DNA unwinding, red fluorescence kinetic read | Potency, µM (series often up to 57.3 µM), for the others: top-dose activity, negative = inhibition, most hits filed as inhibitors | 0.54% of 240,000 active | AID 2549;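 further: plate controls were vehicle for no effect and no enzyme for full effect; nearly all actives have a fitted effect of over 30% in size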
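50 nM RECQ1T1 preincubated 15 min with compound in Tris pH 8.0 buffer with MgCl2, DTT, Tween-20 and 2.5 ug/ml poly(dI-dC); started with 200 nM TAMRA/BHQ-2 forked duplex and 2 mM ATP. Unwinding read as fluorescence (525/598 nm), two reads 2 h apart.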
Starred values were filed as active, the others as inactive; i = inactive; ? = inconclusive; . = no result given; ! = a repeat was not active; [ ] = remark or other dose. Unless noted, the call rests on the fitted dose curve; in most records, active means well fitted curve in the direction sought with a large enough effect; inconclusive means small, poorly fitted or top-dose-only effect, or another doubt; inactive means no such curve, though single readings can be large; an effect the other way counts as inactive or inconclusive. Unless noted, on the % scale 0 is the no-effect control and ±100 the full control effect; potency means the concentration at half of the fitted maximal effect.

SMILES	TDP1 inh	GCN5L2 inh	APEX1 inh	BLM helicase inh	Lamin A splicing	RECQ1 helicase
O=C(/C=C\c1ccco1)NC(=S)Nc1ccccc1O	2.7%	-11.2%	-0.1%	-6.6%	.	-21.4%
COc1cccc(/C=N/NC(=O)c2c(C)nc3ccc(Br)cn23)c1O	56.2µM*	?	0.7%	-22.9%	.	-16.6%
O=C(Nc1ccccc1)C1=C[C@H](c2csc3ccccc23)C[C@H](OCCCCO)O1	5.1%	-0.1%	3.2%	-5.1%	.	39.8µM*
COc1ccc(NC(=O)CSc2nnc(-c3cccc(S(=O)(=O)N4CCCC4)c3)n2-c2ccccc2)cc1	.	.	35.5%	.	.	.
CCc1cccc2c3c([nH]c12)[C@@](CC)(CC(=O)O)OCC3	3.9%[56.1 µM]	12.6µM*	.	-4.3%[21.4 µM]	1.0%	0.0%[25.9 µM]
CC(C)n1c(SCC(=O)Nc2nncs2)nnc1-c1ccco1	11.2µM*	?	13.4µM*	-20.5%	.	.
O=C(Nc1cccnc1)c1ccc(C(=O)Nc2cccnc2)cc1	2.8%	-2.2%	3.8%	-1.8%	.	i
C=CCn1c(SCC(=O)Nc2nnc(C)s2)nnc1C1CC1	28.2µM*	-21.4%	-33.0%	-0.5%	.	.
Cc1ccc(/C=C/c2nc3sc(C(=O)O)c(C)c3c(=O)[nH]2)cc1[N+](=O)[O-]	11.2µM*	-5.6%	8.44µM*	-9.4%	.	.
COc1ccc(/C=N/NC(=O)c2ccc(COCC(F)(F)C(F)F)cc2)cc1	2.6%	-7.2%	-4.3%	-4.1%	0.5%	i
COc1ccc(NC(=O)CN(C)C(=O)c2cccc(-n3cccc3)c2)cc1	2.51µM*	?	2.38µM*	.	.	.
COc1cc(OC)c(NC(=O)c2c(C)nn(-c3ccc(C)cc3)c2-n2cccc2)cc1Cl	5.6%	-14.1%	.	-5.1%	.	.
O=C(O)c1ccc(Cn2nnc3sc4c(c3c2=O)CCCC4)cc1	50.1µM*	-7.0%	-11.7%	-4.5%	1.7%[46 µM]	-18.0%
Cc1cc2c(N)cccc2nn1	-12.0%	?	-1.0%	5.62µM*	10.5%	-3.4%
O=C(NNc1c2ccccc2nc2ccccc12)c1ccccc1O	8.5%	-7.6%	11.3%	-9.4%	17.8µM*	?
COc1ccc(NC(=S)NC(NC(=O)/C=C/c2ccccc2)C(Cl)(Cl)Cl)cc1 (configuration not stated)	-2.0%	1µM*	-2.2%	-2.9%	?	i
COc1cc(OC)c2c(O)c3c(c(-c4c5c(c(O)c6c(OC)cc(OC)cc46)CO[C@@H](C)[C@H]5O)c2c1)[C@H](O)[C@H](C)OC3	3.8%	?	?	?	.	25.1µM*
O=C(O)[C@@H](O)[C@@H](O)[C@H](O)[C@H](O)CO	7.94µM*!	19.5%	?	-6.9%	?	-14.6%
C=CCn1c(SCC(=O)NC(=O)NC2CCCC2)nnc1C1CCCCC1	-4.2%	-6.6%	7.4%	-7.6%	-5.2%	2.5%
O=C(N/N=C/c1cc([N+](=O)[O-])ccc1O)c1cccc(NC(=O)c2cccc(Cl)c2)c1	56.2µM*	-29.6%	-4.8%	-5.2%	.	.
O=C(CNC(=O)c1ccncc1)OC(C(=O)Nc1cc(C(F)(F)F)ccc1Cl)c1ccccc1 (configuration not stated)	-0.1%	.	.	.	.	.
O=C(NNc1c2ccccc2nc2ccccc12)c1ccc(O)cc1O	11.2%	-1.4%	?	-21.1%	-25.0%	-26.3%
CNC(=S)NNC(=O)c1cccn(Cc2ccc(Cl)cc2Cl)c1=O	9.8%	0.562µM*	15.8%	-0.5%	9.6%	i
COc1ccccc1-c1nccc(NCc2cccs2)n1	.	?	-5.7%	-1.7%	?	-9.7%
COC(=O)[C@H](COC(C)(C)C)NC(=O)O[C@@H]1C(=O)c2cc(OC)ccc2O[C@H]1c1cccc(OC)c1	3.1%	.	-3.9%	1.0%	.	i
SMILES	TDP1 inh	GCN5L2 inh	APEX1 inh	BLM helicase inh	Lamin A splicing	RECQ1 helicase
CC(C)(C)n1ncc2c(=O)n(Cc3ccccc3Cl)cnc21	.	.	1.2%	.	.	.
O=S(=O)(c1ccc(NC(=S)NN=C2CCCCC2)cc1)N1CCOCC1	4.9%	-25.1%	35.5µM*	-5.2%	-14.4%[46 µM]	-0.4%
Cc1cc2cc(C(c3nnnn3Cc3ccco3)N3CCCCC3)c(=O)[nH]c2cc1C (configuration not stated)	-2.3%	-0.7%	-1.0%	-10.5%	1.7%	-2.9%
C=CCn1c(=N)c(C#N)cc2c(=O)n3ccccc3nc21	0.0%	-4.8%	14.0%	-12.0%	-8.2%	-2.3%
C#C[C@]1(OC(C)=O)CC[C@H]2[C@@H]3CCC4=C/C(=N/O)CC[C@@H]4[C@H]3CC[C@@]21CC	.	-23.2%	.	-13.1%	.	.
N[C@](CC1c2ccccc2Oc2ccccc21)(C(=O)O)[C@H]1C[C@@H]1C(=O)O	3.7%	-9.5%	8.1%	.	.	-6.3%
S=c1[nH]nc(COc2ccccc2)n1/N=C/C=C/c1ccco1	.	-28.7%	?	-24.1%	.	31.6µM*
COC(=O)NC(/C(C(=O)OC)=C(\C)NCc1ccccc1)c1ccc2ccccc2c1 (configuration not stated)	10.1%[21 µM]	.	-2.1%[12.4 µM]	-10.8%[12.4 µM]	.	-2.7%[11.5 µM]
CC(=O)c1cc2c(cc1O)OC(C)(C)C=C2	22.4µM*	-15.5%	16.1%	0.2%	.	-6.0%
C/C(=N/NC(=O)CSCc1ccc(Cl)cc1)c1cccc(NC(=O)c2ccccc2)c1	7.5%	3.4%	?	-3.8%	0.6%	i
CC(=O)n1cc([C@@H]2C=C(C(=O)NCc3ccccc3)O[C@H](OCc3ccc(CO)cc3)C2)c2ccccc21	.	-4.7%	16.7%	0.9%	.	-12.2%
